Results filed as inconclusive are left out. Calls of active or inactive are those of the source. Calls come from the whole dose curve; as a rule, active = well fitted inhibition curve with a large enough effect; inconclusive = small, poorly fitted or top-dose-only effect; inactive = flat fitted curve, though single readings scatter.
Tests used:
CRL-7250 = normal cell line; experiment: Cytotoxic Profiling of Annotated Libraries Using Quantitative High-Throughput Screening (AID 1296008); conditions: Five cell lines viability, CellTiter-Glo ATP luminescence, 48-72 h; max response: hits give low values; for max response: % is set by controls: 0 for no effect and ±100 for the full control effect
Outline: (§1)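 Cells exposed to compounds for 48 or 72 hr at 37 degrees Celsius. Viability read as ATP-coupled luminescence with CellTiter-Glo after 10 min at room temperature.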

HaCat [1] = experiment: as above; conditions: Five cell lines viability, CellTiter-Glo ATP luminescence, 48-72 h; max response: hits give low values
Outline: as §1

KB-3-1 = experiment: as above; conditions: Five cell lines viability, CellTiter-Glo ATP luminescence, 48-72 h; max response: hits give low values
Outline: as §1

NIH3T3 = experiment: as above; conditions: Five cell lines viability, CellTiter-Glo ATP luminescence, 48-72 h; max response: hits give low values
Outline: as §1

HACAT [2] = experiment: qHTS assay to identify novel small-molecules to repurpose for Merkel cell carcinoma treatment (AID 1296009); conditions: MCC and control cell lines, CellTiter-Glo viability, 72 h; at 44.8 µM (top of the series) unless noted
Outline: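 Dose-response viability screen; 72 hr exposure at 37 degree celsius; CellTiter-Glo added, 10 min room temperature, luminescence read; RLUs scaled between no-cell and DMSO wells.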

Measured: max response
Note: nearly all actives have a fitted effect of over 60% in size.

COc1ccc2c(c1O[C@H]1CCNC1)CCC2
inactive: CRL-7250 -1.86% | HaCat [1] | KB-3-1 -7.28% | NIH3T3 | HACAT [2]

C=C(C)[C@@H]1CC[C@]2(C(=O)O)CC[C@]3(C(=O)O)[C@H](CCC4[C@@]5(C)CCC(=O)C(C)(C)C5CC[C@]43C)C12 (stereo not given in full)
inactive: CRL-7250 -13.3% | HaCat [1] | KB-3-1 4.42% | NIH3T3 -2.4% | HACAT [2] inactive [at 17.4 µM]

CC(=O)OC1CC(C)(C(=O)O)CC2C3=CC(=O)C4C5(C)CCC(OC6OC(C(=O)O)C(O)C(O)C6OC6OC(C(=O)O)C(O)C(O)C6O)C(C)(C)C5CCC4(C)C3(C)CCC12C (stereo not given)
inactive: CRL-7250 -2.54% | HaCat [1] | KB-3-1 3.1% | NIH3T3 1.8% | HACAT [2] inactive [at 9.27 µM]

CC(C)(C)Sc1c(CC(C)(C)C(=O)O)n(Cc2ccc(Cl)cc2)c2ccc(OCc3ccc4ccccc4n3)cc12
inactive: CRL-7250 -0.604% | HaCat [1] | KB-3-1 | NIH3T3 1.54% | HACAT [2]

O=S(=O)(Cc1ccccc1)Nc1ccc(-c2ccc3c(cnn3-c3ccc(F)cc3)c2)c(C(F)(F)F)c1
inactive: CRL-7250 -4.69% | HaCat [1] | KB-3-1 -15.9% | NIH3T3 -4.39% | HACAT [2]
